Test results reported in ChEMBL document CHEMBL3988442, “University of Dundee, Small-Polar-MMV Screening Library” (2021).
For some assays here: Measured potencies and affinities stand elsewhere.

Key:
Set-up in all cases: scale not given: direction of the effect not stated beside the values
[1] = biological target: Protein translocase subunit SecA (Escherichia coli (strain K12)) (UniProt P10408); assay: Assay to Identify E. coli SecA ATPase Inhibitors; format: functional; conditions: 30 µM
[2] = biological target: T1, Ubiquitin-activating enzyme e1, putative (Leishmania donovani (strain BPK282A1)) (UniProt E9BSI1); assay: Leishmania donovani Ubiquitin Activating Enzyme (LdE1); format: functional; conditions: 30 µM
T1 sequence (whole entry): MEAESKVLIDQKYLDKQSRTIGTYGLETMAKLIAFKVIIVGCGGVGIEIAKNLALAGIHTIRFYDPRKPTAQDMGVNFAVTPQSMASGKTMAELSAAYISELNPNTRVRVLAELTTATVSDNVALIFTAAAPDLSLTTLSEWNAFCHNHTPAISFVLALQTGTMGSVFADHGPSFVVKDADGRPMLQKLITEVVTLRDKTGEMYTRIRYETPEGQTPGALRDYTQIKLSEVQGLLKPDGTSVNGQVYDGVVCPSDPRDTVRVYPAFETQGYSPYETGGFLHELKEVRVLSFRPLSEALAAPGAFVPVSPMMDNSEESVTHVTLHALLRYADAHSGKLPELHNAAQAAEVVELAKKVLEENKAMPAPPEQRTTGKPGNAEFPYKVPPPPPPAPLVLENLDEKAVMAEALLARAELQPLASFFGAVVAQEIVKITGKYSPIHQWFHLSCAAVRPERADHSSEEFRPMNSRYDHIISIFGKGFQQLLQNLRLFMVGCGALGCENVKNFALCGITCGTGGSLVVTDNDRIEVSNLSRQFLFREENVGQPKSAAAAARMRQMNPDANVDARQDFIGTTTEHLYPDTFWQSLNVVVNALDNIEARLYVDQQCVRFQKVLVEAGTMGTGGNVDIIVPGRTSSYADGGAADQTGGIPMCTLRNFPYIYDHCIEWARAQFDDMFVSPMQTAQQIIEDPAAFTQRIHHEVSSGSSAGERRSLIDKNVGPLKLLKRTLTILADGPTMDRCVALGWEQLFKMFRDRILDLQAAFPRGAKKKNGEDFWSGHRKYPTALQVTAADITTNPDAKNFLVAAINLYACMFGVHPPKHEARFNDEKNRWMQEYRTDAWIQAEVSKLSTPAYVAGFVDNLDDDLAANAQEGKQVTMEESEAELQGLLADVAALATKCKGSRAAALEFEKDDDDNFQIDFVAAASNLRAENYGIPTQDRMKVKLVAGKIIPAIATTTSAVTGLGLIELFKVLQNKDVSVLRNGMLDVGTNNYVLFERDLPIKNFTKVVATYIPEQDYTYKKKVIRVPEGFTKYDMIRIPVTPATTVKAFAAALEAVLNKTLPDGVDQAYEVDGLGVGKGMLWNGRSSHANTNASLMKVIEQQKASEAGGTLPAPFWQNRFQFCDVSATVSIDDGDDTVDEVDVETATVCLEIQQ

[3] = biological target: AMP-activated protein kinase, AMPK (Homo sapiens) (UniProt P54646+O43741+P54619+Q9UGJ0+Q9Y478+Q13131+Q9UGI9); assay: AMP-dependent Kinase enzyme assay. An in vitro enzyme assay that detects ADP turnover that is directly proportional to AMPK activity. This uses naive AMPK that is activated during the assay with MK-8722; format: functional; conditions: 30 µM
[4] = biological target: Sialic acid-binding Ig-like lectin 9 (Homo sapiens) (UniProt Q9Y336); assay: Hs-Siglec9 ALPHAscreen SOP 20170721; conditions: 10 µM
Sialic acid-binding Ig-like lectin 9 (Homo sapiens), sequence (Q9Y336 whole entry): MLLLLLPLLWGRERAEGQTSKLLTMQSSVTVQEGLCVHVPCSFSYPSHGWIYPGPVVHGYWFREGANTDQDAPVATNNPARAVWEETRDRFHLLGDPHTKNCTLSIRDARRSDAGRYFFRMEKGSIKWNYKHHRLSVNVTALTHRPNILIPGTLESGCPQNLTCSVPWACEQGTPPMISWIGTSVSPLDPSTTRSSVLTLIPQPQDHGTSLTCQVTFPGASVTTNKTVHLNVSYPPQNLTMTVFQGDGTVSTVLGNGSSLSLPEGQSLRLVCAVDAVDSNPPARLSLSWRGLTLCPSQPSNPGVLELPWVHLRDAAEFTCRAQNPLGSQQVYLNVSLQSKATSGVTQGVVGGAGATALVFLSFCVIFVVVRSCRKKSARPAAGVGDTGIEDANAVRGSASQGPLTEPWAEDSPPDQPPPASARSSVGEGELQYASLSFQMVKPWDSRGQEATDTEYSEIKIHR

[5] = system: Trypanosoma cruzi; assay: Trypanosoma cruzi phosphomannomutase and mannose-1-phosphate guanylyltransferase assay; format: functional; conditions: 10 µM
[6] = biological target: T2, Arginase-2, mitochondrial (Homo sapiens) (UniProt P78540); assay: in vitro enzyme assay to detect the production of urea directly proportional to the activity of Arginase II; format: functional; conditions: 33.3 µM; further: in the data most compounds retested in dose-response had high values
T2 sequence (whole entry): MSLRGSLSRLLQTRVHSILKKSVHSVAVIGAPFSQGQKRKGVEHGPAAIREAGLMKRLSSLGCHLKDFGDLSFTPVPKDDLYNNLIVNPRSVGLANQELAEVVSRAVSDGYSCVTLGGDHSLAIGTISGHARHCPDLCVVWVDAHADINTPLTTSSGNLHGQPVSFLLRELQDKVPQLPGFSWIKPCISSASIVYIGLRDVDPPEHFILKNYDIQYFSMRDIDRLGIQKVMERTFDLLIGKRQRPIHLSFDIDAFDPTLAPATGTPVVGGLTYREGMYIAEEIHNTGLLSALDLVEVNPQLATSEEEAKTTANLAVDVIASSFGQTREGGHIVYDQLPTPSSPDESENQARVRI

[7] = biological target: T3, Proteasome subunit beta (Trypanosoma cruzi) (UniProt O96673); assay: Trypanosoma cruzi proteasome chymotrypsin-like activity (TcProtChymo) assay.; further: in the data most compounds retested in dose-response had high values; format: functional; conditions: 9.37 µM
T3 sequence (whole entry): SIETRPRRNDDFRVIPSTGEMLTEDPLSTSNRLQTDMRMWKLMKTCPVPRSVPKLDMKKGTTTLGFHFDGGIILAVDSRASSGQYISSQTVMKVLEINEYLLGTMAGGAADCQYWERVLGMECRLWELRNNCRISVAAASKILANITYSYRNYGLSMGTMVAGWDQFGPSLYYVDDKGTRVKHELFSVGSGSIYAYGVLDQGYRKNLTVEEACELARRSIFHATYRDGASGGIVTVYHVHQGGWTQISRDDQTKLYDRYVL

[8] = species on record: Homo sapiens; assay: To identify inhibition of the IFN signalling (Jak-Stat) pathway via expression of an eGFP reporter gene under the control of an IFN-stimulated response element (ISRE) containing MxA promoter.; format: functional; conditions: 30 µM
[9] = biological target: T4, Tyrosyl-tRNA synthetase, putative (Trypanosoma cruzi (strain CL Brener)) (UniProt Q4DSP6); assay: Trypanosoma cruzi tyrosyl tRNA synthetase (TcYRS) _High Tyrosine SOP; format: functional; conditions: 30 µM; further: in the data most compounds retested in dose-response had high values
T4 sequence (whole entry): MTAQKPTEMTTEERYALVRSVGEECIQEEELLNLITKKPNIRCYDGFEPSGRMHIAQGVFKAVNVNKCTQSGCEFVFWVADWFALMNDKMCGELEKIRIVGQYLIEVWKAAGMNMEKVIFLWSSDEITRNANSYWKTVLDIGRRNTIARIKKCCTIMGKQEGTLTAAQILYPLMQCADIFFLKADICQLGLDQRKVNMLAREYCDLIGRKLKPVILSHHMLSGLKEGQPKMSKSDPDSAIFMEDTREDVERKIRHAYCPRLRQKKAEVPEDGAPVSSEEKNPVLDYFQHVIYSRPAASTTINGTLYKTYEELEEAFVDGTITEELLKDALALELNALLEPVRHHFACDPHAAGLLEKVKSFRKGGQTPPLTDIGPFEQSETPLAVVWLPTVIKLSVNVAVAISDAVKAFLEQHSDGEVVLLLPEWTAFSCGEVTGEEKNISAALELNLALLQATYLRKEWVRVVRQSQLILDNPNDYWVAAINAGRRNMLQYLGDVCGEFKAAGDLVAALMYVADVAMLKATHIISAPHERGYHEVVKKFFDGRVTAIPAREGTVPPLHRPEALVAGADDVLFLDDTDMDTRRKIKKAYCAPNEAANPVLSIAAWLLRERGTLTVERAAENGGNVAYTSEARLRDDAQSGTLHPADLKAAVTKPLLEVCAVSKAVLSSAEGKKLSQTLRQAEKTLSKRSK

[10] = biological target: T4, Tyrosyl-tRNA synthetase, putative (Trypanosoma cruzi (strain CL Brener)); assay: Trypanosoma cruzi tyrosyl tRNA synthetase (TcYRS) SOP; format: functional; conditions: 30 µM
[11] = biological target: Chromo domain-containing protein 1 (Saccharomyces cerevisiae (strain ATCC 204508 / S288c) (Baker's yeast)) (UniProt P32657); assay: ScCHD-1 Enzyme Inhibition Assay; format: functional; conditions: 30 µM; further: in the data most compounds retested in dose-response had high values
Chromo domain-containing protein 1 (Saccharomyces cerevisiae (strain ATCC 204508 / S288c) (Baker's yeast)), sequence (P32657 whole entry, the tested form may be a part): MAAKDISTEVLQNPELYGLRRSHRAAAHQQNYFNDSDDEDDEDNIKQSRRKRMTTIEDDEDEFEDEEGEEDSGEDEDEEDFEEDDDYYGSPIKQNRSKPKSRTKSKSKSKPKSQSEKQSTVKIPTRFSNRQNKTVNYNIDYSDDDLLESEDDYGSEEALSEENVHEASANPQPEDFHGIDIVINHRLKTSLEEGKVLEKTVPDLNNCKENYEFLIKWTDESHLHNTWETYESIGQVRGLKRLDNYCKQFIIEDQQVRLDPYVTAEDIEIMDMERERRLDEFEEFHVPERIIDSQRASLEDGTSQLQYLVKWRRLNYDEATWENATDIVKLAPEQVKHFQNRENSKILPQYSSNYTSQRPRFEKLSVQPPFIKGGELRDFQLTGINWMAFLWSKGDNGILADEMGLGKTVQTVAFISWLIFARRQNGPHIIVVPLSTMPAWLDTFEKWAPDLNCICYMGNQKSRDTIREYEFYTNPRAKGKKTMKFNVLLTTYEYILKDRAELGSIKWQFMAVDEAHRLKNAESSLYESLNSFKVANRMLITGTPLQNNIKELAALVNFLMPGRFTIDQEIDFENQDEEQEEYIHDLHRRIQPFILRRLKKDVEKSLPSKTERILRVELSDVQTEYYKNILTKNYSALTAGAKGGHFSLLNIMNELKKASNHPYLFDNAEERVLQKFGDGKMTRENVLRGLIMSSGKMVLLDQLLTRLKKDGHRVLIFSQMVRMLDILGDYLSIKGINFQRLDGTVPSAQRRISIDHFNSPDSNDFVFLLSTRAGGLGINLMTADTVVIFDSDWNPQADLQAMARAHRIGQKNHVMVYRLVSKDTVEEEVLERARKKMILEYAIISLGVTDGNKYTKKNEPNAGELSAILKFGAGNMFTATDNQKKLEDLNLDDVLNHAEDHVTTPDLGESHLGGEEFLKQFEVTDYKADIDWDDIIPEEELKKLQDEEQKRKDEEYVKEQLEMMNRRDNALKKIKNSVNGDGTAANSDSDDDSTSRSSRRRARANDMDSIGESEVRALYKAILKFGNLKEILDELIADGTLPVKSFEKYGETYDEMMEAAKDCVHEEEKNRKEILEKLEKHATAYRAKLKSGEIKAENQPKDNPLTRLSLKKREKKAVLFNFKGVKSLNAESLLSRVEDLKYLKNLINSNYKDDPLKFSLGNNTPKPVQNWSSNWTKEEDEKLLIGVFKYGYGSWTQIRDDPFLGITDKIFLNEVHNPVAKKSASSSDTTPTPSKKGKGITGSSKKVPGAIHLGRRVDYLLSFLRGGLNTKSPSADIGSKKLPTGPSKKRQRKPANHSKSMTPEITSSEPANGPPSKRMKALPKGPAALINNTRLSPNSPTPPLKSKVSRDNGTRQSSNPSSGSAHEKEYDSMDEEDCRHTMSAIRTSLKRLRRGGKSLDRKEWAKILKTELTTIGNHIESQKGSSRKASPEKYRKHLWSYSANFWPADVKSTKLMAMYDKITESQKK

Protein translocase subunit SecA (Escherichia coli (strain K12)), sequence (P10408 whole entry): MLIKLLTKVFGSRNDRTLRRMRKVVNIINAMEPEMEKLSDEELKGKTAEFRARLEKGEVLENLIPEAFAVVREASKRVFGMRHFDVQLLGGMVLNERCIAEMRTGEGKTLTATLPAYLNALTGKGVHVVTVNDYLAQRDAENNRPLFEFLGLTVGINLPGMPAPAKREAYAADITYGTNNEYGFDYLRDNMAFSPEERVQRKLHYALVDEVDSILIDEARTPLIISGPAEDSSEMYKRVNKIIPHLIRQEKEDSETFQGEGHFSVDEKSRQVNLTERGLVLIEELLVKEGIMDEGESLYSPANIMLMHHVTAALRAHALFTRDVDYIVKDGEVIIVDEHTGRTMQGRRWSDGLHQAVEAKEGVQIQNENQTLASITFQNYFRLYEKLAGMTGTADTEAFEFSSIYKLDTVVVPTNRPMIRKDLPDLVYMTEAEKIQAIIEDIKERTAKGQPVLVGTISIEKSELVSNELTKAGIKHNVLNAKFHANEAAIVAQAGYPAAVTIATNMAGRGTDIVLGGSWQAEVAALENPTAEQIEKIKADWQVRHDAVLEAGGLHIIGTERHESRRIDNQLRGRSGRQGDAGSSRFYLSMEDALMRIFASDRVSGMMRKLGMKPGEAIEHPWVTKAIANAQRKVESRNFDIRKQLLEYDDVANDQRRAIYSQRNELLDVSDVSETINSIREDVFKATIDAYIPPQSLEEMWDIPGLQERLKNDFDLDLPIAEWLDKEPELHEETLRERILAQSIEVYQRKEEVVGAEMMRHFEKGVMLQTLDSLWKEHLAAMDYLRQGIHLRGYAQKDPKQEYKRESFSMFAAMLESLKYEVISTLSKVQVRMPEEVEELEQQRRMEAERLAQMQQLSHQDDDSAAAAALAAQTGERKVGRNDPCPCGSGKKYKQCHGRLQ

SMILES	Percent Effect [1] [%]	Percent Effect [2] [%]	Percent Effect [3] [%]	Percent Effect [4] [%]	Percent Effect [5] [%]	Percent Effect [6] [%]	Percent Effect [7] [%]	Percent Effect [8] [%]	Percent Effect [9] [%]	Percent Effect [10] [%]	Percent Effect [11] [%]
Cc1noc(C)c1CCC(=O)N1CCCN(Cc2cscn2)CC1	-1.71	13.2	-5.71	-4.5	-3.76	6.9	21.1	23	8.33	17.1	-10.5
CCCc1nc(C)c(C(=O)NS(=O)(=O)c2ccc(C#N)cc2)s1	-4.98	10.8	-2.15	25.9	6.18	0.476	9.14	2.07	0.529	9.76	-9.01
Cn1cccc1C(CNC(=O)c1ccc(F)cc1F)N1CCCCCC1 (configuration not stated)	-3.52	15.6	-9.64	-10.9	6.21	-3.23	17.9	11	8.47	21.8	-12.6
Cc1nn(-c2ccccc2)c2c1C(c1ccc(C(=O)O)cc1)CC(=O)N2 (configuration not stated)	-4.78	10.7	-3.15	13.8	6.33	2.6	7.85	11.5	3.83	6.17	-14.9
Cc1nc(CC(=O)N2CCCCC2c2ccn3ccnc3n2)cs1 (configuration not stated)	-1.88	-4.05	11.6	4.95	-1.78	-3.02	12.6	7.12	-1.07	1.3	-15.1
Cc1cnc2n1CCN(C)C21CCN(C(=O)CC(C)C)CC1	-2.76	8	2.31	1.76	-5.21	-26.3	8.38	-3.36	-1.04	15	-7.37
Cc1cn2c(n1)CCC(NC(=O)c1nc(C)ncc1Cl)C2 (configuration not stated)	-5.44	7.79	5.82	3.39	4.41	1.05	8.49	-7.16	4.76	18.8	-23.3
CC(C)CN1CCc2[nH]cnc2C12CCN(C(=O)c1cccnc1)CC2	-8.51	0	-4.57	3.2	-3.99	-1.56	14.3	12.4	-3.83	-6.17	-6.87
O=C(c1ccc2c(c1)OCO2)N1CCCSCC1CN1CCCC1 (configuration not stated)	-4.51	7.79	6.33	7.89	-1.08	5.81	8.53	-0.0393	8.47	11.5	-7.09
CCN1CC(C(=O)NCc2ccnc(-n3ccnc3C)c2)CC1=O (configuration not stated)	-2.69	0	-12.9	-7.63	0	-3.18	3.02	20.3	-1.07	-2.5	-4.95
CCS(=O)(=O)NCCNC(=O)c1cc(Cl)c2c(c1)OCCCO2	-1.06	8.11	-7.22	31.3	1.47	5.21	8.33	12.9	2.15	16.1	-5.31
O=C(NCCC1CCCO1)c1ccccc1N1CCOCC1 (configuration not stated)	-4.55	2.74	-1.11	12.4	4.56	-5.99	10.7	8.12	10.4	18.5	-2.02
Cc1noc(C2CCCCN2C(=O)NC2CCCC2)n1 (configuration not stated)	1.58	7.89	5.88	-7.67	-9.25	-2.37	21.8	0.903	2.13	2.6	-4.56
CS(=O)(=O)c1ccc(CNC(=O)N2CCC(C(N)=O)C2)cc1 (configuration not stated)	-5.24	25.3	-8.85	3.98	8.78	-3.04	14.2	0.909	8.37	26.6	-5.74
CC(C)N1CCn2c(nc3cc(C(N)=O)ccc32)C1	-8.72	12	-4.63	7.53	0.393	-8.63	8.87	2.55	2.12	12.8	-11.8
c1ncn(CC2CN(Cc3csc(C4CCCC4)n3)CCO2)n1 (configuration not stated)	-7.65	15.8	-7.05	15.7	3.46	-1.44	-2.79	2.48	4.43	23.5	-9.07
CC(C)c1ccc(C(O)Cn2c(=O)c(C#N)cn(C3CC3)c2=O)cc1 (configuration not stated)	-0.117	-2.63	7.18	0.134	-6.39	4.21	0.334	1.74	-1.47	-2.44	-2.6
COc1cccc(C(=O)NS(=O)(=O)c2cccc(C#N)c2)c1OC	-5.72	10.8	-6.64	1.98	1.58	2.4	-0.539	0.367	1.98	13.4	3.98
COCCOc1ncccc1CNCc1c(C)nn(C)c1N(C)C	-1.27	-5.41	-15.1	-0.788	1.98	3.61	0.721	-9.31	2.46	6.17	-18.1
CN(Cc1ccco1)C[C@H]1OC[C@@H]2CCN(Cc3cccnc3)C[C@@H]21	-2.62	10.7	0.611	-1.35	0.772	-51.1	8.55	1.18	0	10	-2.25
CCc1nnc(CNCC2CCN(CC(O)c3ccccc3)CC2)o1 (configuration not stated)	-4.81	19	-3.87	-2.88	-2.15	-7.1	11.5	14	-2.08	12.7	-30.3
CCNC(c1ccc(OC)cc1)c1cccnc1 (configuration not stated)	-5.06	-1.27	5.52	9.44	-1.74	-0.645	3.94	6.89	1.04	5.06	-10.2
